In the supplement of paper PMC8975748:
Counter-ions that a name gives are not always drawn.

What follows are molecules tested on Saccharomyces cerevisiae BY4741 SeMeCo community (assay: z-score of subpopulation abundance vs DMSO median, subpopulation auxotrophic for HLM; higher = larger share of this subpopulation than in DMSO controls). Details: 10 µM; 24 h; SM minimal medium; subpopulation (auxotrophy): HLM.
Protocol: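 Fluorescent four-plasmid SeMeCo (self-establishing metabolically cooperating S. cerevisiae BY4741 community; plasmids pH-mRuby2, pL-mWasabi, pU-eCFP, pM-TagRFP657) was grown 24 h in minimal SM medium with each Selleck FDA-approved drug at 10 µM in 384-well plates. Cells were fixed and imaged by high-content confocal microscopy. For each auxotrophic subpopulation (and the prototroph), a z-score gives the deviation from the DMSO vehicle-control population median.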

| SMILES | z-score of subpopulation abundance |
| --- | --- |
| CC(C)c1c(C(=O)Nc2ccccc2)c(-c2ccccc2)c(-c2ccc(F)cc2)n1CC[C@@H](O)C[C@@H](O)CC(=O)O [Atorvastatin] | 1.21 |
| NC[C@H]1O[C@H](O[C@H]2[C@H](O)[C@@H](O[C@H]3O[C@H](CO)[C@@H](O)[C@H](N)[C@H]3O)[C@H](N)C[C@@H]2N)[C@H](O)[C@@H](O)[C@@H]1O [Kanamycin sulfate] | -0.02 |
| COC(=O)C1=C(C)NC(C)=C(C(=O)OCCN2CCN(C(c3ccccc3)c3ccccc3)CC2)C1c1cccc([N+](=O)[O-])c1 (stereo not given) [Manidipine 2HCl] | 1.42 |
| Cc1ccc(Cl)c(Nc2ccccc2C(=O)O)c1Cl [Meclofenamate Sodium] | -0.85 |
| O=C(CCCN1CC=C(n2c(=O)[nH]c3ccccc32)CC1)c1ccc(F)cc1 [Droperidol] | 0.63 |
| O=C1NC(=O)C(c2ccccc2)(c2ccccc2)N1 [Phenytoin] | -0.09 |
| CNS(=O)(=O)CCc1ccc2[nH]cc(C3CCN(C)CC3)c2c1 [Naratriptan HCl] | -0.19 |
| COc1cccc(-c2c(C)n(Cc3c(F)cccc3C(F)(F)F)c(=O)n(C[C@H](NCCCC(=O)O)c3ccccc3)c2=O)c1F [Elagolix Sodium] | -0.27 |
| CN(Cc1cnc2nc(N)nc(N)c2n1)c1ccc(C(=O)N[C@@H](CCC(=O)O)C(=O)O)cc1 [Methotrexate disodium] | 14.3 |
| NC12CC3CC(CC(C3)C1)C2 [Amantadine] | -0.36 |
| CCC1(c2ccccc2)C(=O)NCNC1=O [Primidone] | 0.29 |
| CCn1cc(C(=O)O)c(=O)c2cc(F)c(N3CCNCC3)nc21 [Enoxacin] | -0.64 |
| CC1(C)S[C@@H]2[C@H](NC(=O)C(C(=O)O)c3ccccc3)C(=O)N2[C@H]1C(=O)O (stereo not given in full) [Carbenicillin disodium] | -0.53 |
| Nc1nc(N)c2nc(-c3ccccc3)c(N)nc2n1 [Triamterene] | 2.07 |
| OC(CCN1CCCCC1)(c1ccccc1)C1CCCCC1 (stereo not given) [Trihexyphenidyl hydrochloride] | 0.68 |
| NC[C@H]1O[C@H](O[C@H]2[C@H](O[C@@H]3O[C@H](CO)[C@@H](O)[C@H]3O)[C@@H](O)[C@H](N)C[C@@H]2N)[C@H](N)[C@@H](O)[C@@H]1O [Ribostamycin Sulfate] | -0.38 |
| O=C(O)c1ccccc1C(=O)Nc1ccc(S(=O)(=O)Nc2nccs2)cc1 [Phthalylsulfathiazole] | -0.76 |
| CCN1CCC[C@H]1CNC(=O)c1cc(S(N)(=O)=O)ccc1OC [Levosulpiride] | -0.19 |
| CC[C@H]1OC(=O)[C@H](C)[C@@H](O[C@H]2C[C@@](C)(OC)[C@@H](O)[C@H](C)O2)[C@H](C)[C@@H](O[C@@H]2O[C@H](C)C[C@H](N(C)C)[C@H]2O)[C@](C)(O)C[C@@H](C)C(=O)[C@H](C)[C@@H](O)[C@]1(C)O [Erythromycin thiocyanate] | -0.68 |
| Nc1ccc(S(=O)(=O)Nc2ccnn2-c2ccccc2)cc1 [Sulfaphenazole] | -0.29 |

| SMILES | z-score of subpopulation abundance |
| --- | --- |
| CCCN1CCCC[C@H]1C(=O)Nc1c(C)cccc1C [Ropivacaine HCl] | 0.38 |
| COC(=O)C1=C(C)NC(C)=C(C(=O)OC(C)C)C1c1cccc2nonc12 (stereo not given) [Isradipine] | -0.7 |
| CCC(C)(C)c1ccc(CC(C)CN2C[C@@H](C)O[C@@H](C)C2)cc1 (stereo not given in full) [Amorolfine HCl] | 10.3 |
| CN(C)CCCC1(c2ccc(F)cc2)OCc2cc(C#N)ccc21 (stereo not given) [Citalopram HBr] | 0.45 |
| CNCCCC1c2ccccc2C=Cc2ccccc21 [Protriptyline hydrochloride] | -0.07 |
| CO/N=C(\C(=O)N[C@@H]1C(=O)N2C(C(=O)O)=C(COC(C)=O)CS[C@H]12)c1csc(N)n1 [Cefotaxime sodium] | 0 |
| CCN(CC)CC#CCOC(=O)C(O)(c1ccccc1)C1CCCCC1 (stereo not given) [Oxybutynin] | -0.46 |
| O=C(O)c1cc(=O)c2c(OCC(O)COc3cccc4oc(C(=O)O)cc(=O)c34)cccc2o1 [Disodium Cromoglycate] | -0.04 |
| CC(=O)NS(=O)(=O)c1ccc(N)cc1 [Sulfacetamide Sodium] | -0.1 |
| CN[C@H]1C(=O)N[C@@H]2Cc3ccc(cc3)Oc3cc4cc(c3O[C@@H]3O[C@H](C(=O)O)[C@@H](O)[C@H](O)[C@H]3NC(=O)CCCCCCCCC(C)C)Oc3ccc(cc3Cl)[C@@H](O)[C@@H]3NC(=O)[C@H](NC(=O)[C@@H]4NC(=O)[C@@H](NC2=O)c2cc(cc(O)c2Cl)Oc2cc1ccc2O)c1ccc(O)c(c1)-c1c(O[C@H]2O[C@H](CO)[C@@H](O)[C@H](O)[C@@H]2O)cc(O)cc1[C@@H](C(=O)NCCCN(C)C)NC3=O [Dalbavancin] | 1.32 |
| C#C[C@]1(O)CC[C@H]2[C@@H]3CCC4=CC(=O)CC[C@@H]4[C@H]3C(=C)C[C@@]21CC [Etonogestrel] | -0.55 |
| CC(C)NNC(=O)c1ccncc1 [Iproniazid] | -0.85 |
| CO/N=C(\C(=O)N[C@@H]1C(=O)N2C(C(=O)O)=C(CSc3nc(=O)c(O)nn3C)CS[C@H]12)c1csc(N)n1 [Ceftriaxone Sodium Trihydrate] | 0.5 |
| CCOC(=O)c1c(CSc2ccccc2)n(C)c2cc(Br)c(O)c(CN(C)C)c12 [Arbidol HCl] | 0.87 |
| COc1ccc2[nH]c([S+]([O-])Cc3ncc(C)c(OC)c3C)nc2c1 (stereo not given) [Omeprazole Sodium] | -0.14 |
| CC[C@H](C)C(=O)O[C@H]1C[C@H](O)C=C2C=C[C@H](C)[C@H](CC[C@@H](O)C[C@@H](O)CC(=O)O)[C@H]21 [Pravastatin sodium] | 0.62 |
| NC[C@@H]1O[C@H](O[C@H]2[C@@H](O)[C@H](O[C@@H]3[C@@H](O)[C@H](N)C[C@H](N)[C@H]3O[C@H]3O[C@H](CN)[C@@H](O)[C@H](O)[C@H]3N)O[C@@H]2CO)[C@H](N)[C@@H](O)[C@@H]1O [Neomycin sulfate] | -0.3 |
| CC(C)C(=O)c1c(C(C)C)nn2ccccc12 [Ibudilast] | -0.49 |
| CC(=O)NO [Acetohydroxamic acid] | 0.6 |
| C#CCC(Cc1cnc2nc(N)nc(N)c2n1)c1ccc(C(=O)N[C@@H](CCC(=O)O)C(=O)O)cc1 (stereo not given in full) [Pralatrexate] | 4.47 |
